# Shown are actives, neighbours in structure and some others; about 2.5% of the full set was active somewhere.
# VACV Venus inh – vaccinia inhibition (Venus reporter). Vaccinia virus Venus reporter expression, fluorescence. Potency, µM (series often up to 36.5 µM), inactives show top-dose activity change, negative = inhibition, usual class: inhibitors. 330,000 tested, 0.46% active. AID 720580; calls by dose curve; tested in A549 cells; also: nearly all actives have a fitted effect of over 30% in size
# MARV entry inh – blocks Marburg virus binding to or entry into cells; Marburg virus pseudotyped entry inhibition, cell reporter; AID 540276; 300,000 tested, 1.8% active; Potency, µM (series often up to 37.8 µM), inactives show at the top dose activity change, negative = inhibition, actives largely listed as inhibitors; calls by dose curve; tested in HEK293 cells
# VACV mCherry inh – vaccinia inhibition (mCherry reporter) | Vaccinia virus mCherry reporter infection, fluorescence | Potency, µM (top dose mostly 36.5 µM), inactives show at the highest dose activity change, negative = inhibition, usual class: inhibitors | 310,000 tested, 0.63% active; calls by dose curve; tested in A549 cells; also: nearly all actives have a fitted effect of over 35% in size
# LASV entry inh – Lassa virus entry inhibition | Lassa virus pseudotype entry inhibition, cell reporter | Potency, µM (highest dose often 37.9 µM), inactives show top-dose activity change, negative = inhibition, most hits filed as inhibitors | 300,000 tested, 1.2% active | AID 540256; calls by dose curve; tested in HEK293 cells; also: nearly all actives have a fitted effect of over 50% in size
# An asterisk follows results filed as active; i = inactive; ? = inconclusive; . = no result shown; [ ] = dose if it differs, or a comment. % is scaled to controls: 0 for no effect and ±100 for the full control effect; potency is read from the fitted curve at half-maximal effect.
SMILES,VACV Venus inh,MARV entry inh,VACV mCherry inh,LASV entry inh
O=C(NC(=S)Nc1ccc(Cc2ccncc2)cc1)c1ccccc1,-21%,?,-12%,?
CC(=O)c1ccc(NC(=O)Nc2ncn(Cc3cccc(C)c3)n2)cc1,.,8%,.,0.65µM*
Cc1cccc(OCCCC(=O)NC(C)C)c1,11µM*,-7%,.,1%
CCOC(=O)c1cccc(NC(=O)CN2CCN(c3ccc(OC)cc3)CC2)c1,-27%,-12%,i,1.1µM*
COc1cc(/C=C2\CCC(C)C3=C(c4cc(OC)c(OC)c(OC)c4)C(C#N)=C(N)OC32)cc(OC)c1OC (stereo not given),-8%,?,?,11µM*
CCN(CC)CCC(=O)N1C/C(=C/c2ccccc2)C(=O)/C(=C\c2ccccc2)C1,?,11µM*,?,10µM*
COc1ccc(NC(=O)c2ccc(COCC(F)(F)F)cc2)cc1OC,-25%,?,i,0%
O=C(N/N=C/c1cccc([N+](=O)[O-])c1)C1CC1c1ccccc1 (stereo not given),-17%,?,?,2.2µM*
COC(=O)c1cc(C)nc2c1C(=O)C(=O)C=C2N1CCOCC1,4.5µM*,?,?,?
C#CCN(C[C@@H]1[C@@H](OC(=O)NC2CCCC2)[C@@H](OC(=O)NC2CCCC2)Cn2c(=O)ccc(=O)n21)S(=O)(=O)c1ccc(C)cc1,7.9µM*,.,?,.
O=C(c1ccc(Br)cc1)c1cc([N+](=O)[O-])ccc1N1CCCCC1,.,0.73µM*,.,?
CC(C)(C)c1ccc(C(=O)NCc2cccnc2)cc1,.,26%,.,?
COc1cccc(N2CCN(CC(=O)Nc3nnc(-c4ccccc4)s3)CC2)c1,-26%,?,?,0.79µM*
C#CCSc1nnc(-c2ccc(O)cc2)o1,-22%,?,-6%,?
C#CC[N+](C)(C)CCCCCCCCC,?,?,11µM*,-10%
Cc1cc(C)cc(N(C(=O)CCC(=O)Nc2cc(C)on2)C(C(=O)NC2CCCC2)c2ccco2)c1 (stereo not given),-15%,11µM*,i,?
CCOc1cc(CNCCc2ccc(S(N)(=O)=O)cc2)ccc1OCc1ccccc1,.,6.5µM*,.,?
COc1ccc(Cl)cc1-c1cc2c(c(OC)c1)OCCN(Cc1cccn1-c1nccs1)C2,-4%,.,-12%,.
CC(=O)c1cccc(Nc2c3c(nc4nc(-c5cccs5)nn24)CCCC3)c1,-13%,.,-18%,-7%[46.1 µM]
CCC1CN(CCNC(=O)c2ccc3c(c2)OCCO3)Cc2cc(OC)ccc2O1 (stereo not given),0%,.,-9%,.
CC(C)OC(=O)c1cc2c(ccn2C)n1CC(=O)N(Cc1ccccc1)c1ccccc1,-18%,2.5µM*,?,3.2µM*
NS(=O)(=O)c1ccc(N=Nc2c(O)[nH]c3ccc(-c4cnco4)cc23)cc1,.,.,.,13µM*
COc1cccc(NC(=O)Cc2cccs2)c1,-15%,25%[46.1 µM],.,14%
CC(=O)Nc1ccc(Oc2ccc([N+](=O)[O-])cc2Cl)cc1,-4%,?,-8%,-5%
O=C(c1ccc2c(c1)OCO2)N(Cc1cccs1)C1(C(=O)NC2CCCCC2)CCCCC1,?,8.9µM*,16µM*,?
SMILES,VACV Venus inh,MARV entry inh,VACV mCherry inh,LASV entry inh
N[C@H](Cc1ccc(N(CCCl)CCCl)cc1)C(=O)O,.,5.8µM*,.,.
COC(=O)CSc1nc(NCc2ccccc2)nc(N(C)C)n1,-11%,?,-5%,-13%[46.1 µM]
N#C/C(=C\c1c[nH]c2ccccc12)C(N)=O,-15%,.,-8%,.
COc1ccc(CNC(=O)C(c2ccc(C)cc2)N(Cc2cccs2)C(=O)c2ccc3c(c2)OCCO3)cc1 (stereo not given),-26%,12µM*,-18%,?
CCOC(=O)c1c(C)[nH]c(C(=O)OCc2ccccc2F)c1C,-15%,?,-14%,10µM*
CCCc1ccc2oc(C(=O)N(Cc3ccncc3)CC3CCCO3)c(C)c2c1 (stereo not given),-9%,?,i,6.3µM*
COc1ccccc1N1CCN(C(=O)C(Sc2ccccc2)c2ccccc2)CC1 (stereo not given),?,6.3µM*,.,?
Cc1oc(-c2cccc(NC(=O)C3CCCN(C)C3)c2)nc1CNC(=O)c1coc2c1C(=O)CCC2 (stereo not given),-29%,.,-23%,.
COc1ccc2cc3cc(C(=O)Nc4ccccc4N4CCN(C)CC4)oc3nc2c1,?,-17%,?,13%
O=C(NCC1Cc2cccc(-c3cnccn3)c2O1)c1ccc(F)c(Cl)c1 (stereo not given),-4%,.,-10%,.
CC1=C[C@@H](c2ccccc2)n2nc(N3C(=O)[C@H]4CC=CC[C@@H]4C3=O)nc2N1,.,-4%,.,.
